38 compounds from paper PMC4336329 (PLoS ONE, 2015) can be followed below.

The structures appear in SMILES notation. Among all 310,000 compounds or so, about 14,000 (4.5%) showed an effect of 50% or more. Effects have a minus sign here. The full list was thinned out, with strong results kept by preference.
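Also: peak tail current of the secondary pulse compared with the same well before compound.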

For this test, the target named is human ether-à-go-go-related gene (hERG) potassium channel (human, UniProt Q12809). Description: primary screen, population patch clamp on CHO cells stably expressing hERG; higher = less effect of the substance.
human ether-à-go-go-related gene (hERG) potassium channel, sequence (Q12809 whole entry, looked up): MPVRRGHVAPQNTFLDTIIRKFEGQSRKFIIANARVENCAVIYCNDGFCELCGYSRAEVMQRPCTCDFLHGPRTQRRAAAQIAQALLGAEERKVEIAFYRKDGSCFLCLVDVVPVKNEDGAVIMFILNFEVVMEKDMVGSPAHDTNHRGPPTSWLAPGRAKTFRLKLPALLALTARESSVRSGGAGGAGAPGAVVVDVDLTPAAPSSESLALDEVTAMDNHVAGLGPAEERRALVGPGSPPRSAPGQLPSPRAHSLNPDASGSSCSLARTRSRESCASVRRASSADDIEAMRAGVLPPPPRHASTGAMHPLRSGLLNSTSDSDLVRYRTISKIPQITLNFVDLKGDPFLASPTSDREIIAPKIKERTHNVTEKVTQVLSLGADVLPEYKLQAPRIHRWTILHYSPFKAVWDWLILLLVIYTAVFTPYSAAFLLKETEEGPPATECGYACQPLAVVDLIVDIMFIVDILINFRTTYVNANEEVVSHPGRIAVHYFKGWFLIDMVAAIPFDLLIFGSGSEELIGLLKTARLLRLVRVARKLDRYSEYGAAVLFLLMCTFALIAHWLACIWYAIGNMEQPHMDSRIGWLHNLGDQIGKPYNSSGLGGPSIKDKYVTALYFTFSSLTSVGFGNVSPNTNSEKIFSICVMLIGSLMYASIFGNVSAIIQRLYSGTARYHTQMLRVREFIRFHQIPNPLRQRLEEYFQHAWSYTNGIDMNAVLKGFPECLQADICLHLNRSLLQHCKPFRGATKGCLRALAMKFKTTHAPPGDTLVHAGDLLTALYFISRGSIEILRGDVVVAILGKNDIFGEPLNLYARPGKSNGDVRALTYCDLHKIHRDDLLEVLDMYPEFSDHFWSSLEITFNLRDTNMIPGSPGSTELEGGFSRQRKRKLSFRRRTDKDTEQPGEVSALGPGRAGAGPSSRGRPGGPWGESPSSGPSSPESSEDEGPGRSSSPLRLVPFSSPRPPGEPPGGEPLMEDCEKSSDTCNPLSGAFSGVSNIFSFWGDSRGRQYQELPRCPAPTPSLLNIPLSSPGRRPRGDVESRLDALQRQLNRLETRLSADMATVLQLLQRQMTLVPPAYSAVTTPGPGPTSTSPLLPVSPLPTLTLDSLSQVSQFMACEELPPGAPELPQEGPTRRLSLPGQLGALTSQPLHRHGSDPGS
For `COc1ccc(C2CC(c3ccc(Cl)cc3Cl)Nc3nc(N)nn32)cc1OC` (centres unmarked), the “hERG current change (%, negative = inhibition) at 10uM” value is -18.7%.
On to `CCc1cccc2c(C(=O)CN3C(=O)NC4(CCc5ccccc54)C3=O)c[nH]c12` (centres unmarked), for which the “hERG current change (%, negative = inhibition) at 10uM” value is reported as 10.4%.
`COc1c(C)cccc1C(=O)Nc1ccc(CN2CCCCC2)cc1`: the “hERG current change (%, negative = inhibition) at 10uM” value was -30.7%.
Turning to `O=C(CC1SC(=O)N(c2ccccc2)C1=O)Nc1cccc2ccccc12` (centres unmarked), the “hERG current change (%, negative = inhibition) at 10uM” value is given as 11.7%.
With `O=C(Nc1ccc(O)cc1)C1CCCO1` (centres unmarked), the “hERG current change (%, negative = inhibition) at 10uM” value worked out at 16.4%.
For `CCS(=O)(=O)N1N=C(c2cccc(NS(C)(=O)=O)c2)CC1c1ccc(C)cc1` (centres unmarked), the “hERG current change (%, negative = inhibition) at 10uM” value was -73.9%.
The figure for `CC1=CC(C)(C)NC(=S)N1c1cc(C)cc(C)c1` is 10.5%; for `CCCCc1n[nH]c2c1/C(=N/O)CC(c1ccccc1)C2` (centres unmarked) it is 8.46%.
Turning to `Cc1cc(C)cc(N(CC(=O)Nc2ccc(C(F)(F)F)cc2)S(=O)(=O)c2c(C)[nH]c(=O)[nH]c2=O)c1`, the “hERG current change (%, negative = inhibition) at 10uM” value was -88%.
The figure for `O=C1/C(=C/c2ccccc2Cl)SC(=S)N1CCCC(=O)N(CCO)c1ccccc1` is -12.8%; for `CC(=O)N1c2ccc(S(=O)(=O)NC(CC(=O)O)c3ccc(Br)cc3)cc2CC1C` (centres unmarked) it is 22.3%.
As for `COCC(=O)N1CCCC(C(=O)c2ccc(-c3ccccc3)c(F)c2)C1` (centres unmarked), the “hERG current change (%, negative = inhibition) at 10uM” value was -23.3%.
The result for `CCN1CCN(c2ccc(NC(=O)c3ccco3)cc2Cl)CC1` reads -4.06%.
Take `CC(O)c1nc2ccccc2n1Cc1ccc([N+](=O)[O-])cc1` (centres unmarked): the “hERG current change (%, negative = inhibition) at 10uM” value is -73.4%.
The result for `Cc1ccccc1C(OCCN(C)C)C1CCCCC1.O=C(O)C(=O)O` (centres unmarked) reads -16.3%; that for `COc1ccc(Nc2nccc(-c3ccc(C#N)cc3)n2)cc1`, 1.36%; that for `CCOc1cc(/C=C(\C#N)C(=O)NCc2cccnc2)ccc1O`, -8.66%.
Regarding `CCCCC1CCCOC(C(=O)NCCNCCO)(C(F)(F)F)C1` (centres unmarked), the “hERG current change (%, negative = inhibition) at 10uM” value turned out to be 6.03%.
`Cc1ccccc1NC(=O)CSc1nc(N)c(C#N)cc1C#N`: the “hERG current change (%, negative = inhibition) at 10uM” value came out at 0.675%.
`O=C(Nc1nc2ccc(SC(F)F)cc2s1)c1ccc(NS(=O)(=O)c2ccc(F)c(F)c2)cc1`: the “hERG current change (%, negative = inhibition) at 10uM” value is reported as -8.03%.
Take `O=C(NCc1cccnc1)C1CCCN(S(=O)(=O)c2ccc(Cl)cc2)C1` (centres unmarked): the “hERG current change (%, negative = inhibition) at 10uM” value is -26.9%.
Turning to `CN(C)/C=C/C(=O)c1ccc2noc(-c3cccc(F)c3)c2c1`, the “hERG current change (%, negative = inhibition) at 10uM” value is recorded as -50.2%.
The figure for `Cc1ccc(NC(=S)N/N=C2\CCCCC2C)cc1` (centres unmarked) is -10.4%.
Take `CC(C)(C)NC(=O)CN(CCN1CCOCC1)C(=O)CNS(=O)(=O)c1ccccc1`: the “hERG current change (%, negative = inhibition) at 10uM” value is recorded as 19.4%.
As to `Cc1ccsc1C(=O)NNC(=O)COc1ccccc1Cl`, the “hERG current change (%, negative = inhibition) at 10uM” value is on record as 16.9%.
As for `O=C(c1cc(C2CC2)on1)N1CCN(c2ccccc2)CC1`, the “hERG current change (%, negative = inhibition) at 10uM” value was found to be -14.1%.
Consider `COc1cccc(CN2CCC(C(=O)N3CCN(c4ccccc4F)CC3)CC2)c1`, for which the “hERG current change (%, negative = inhibition) at 10uM” value is reported as -53%.
With `CCCC(=O)NC1CCCc2c1cnn2-c1ccc(C)c(C)c1` (centres unmarked), the “hERG current change (%, negative = inhibition) at 10uM” value is -72%.
`N#Cc1cc2c(nc1SCC(=O)Nc1ccc(Cl)cc1)C1CCN2CC1`: the “hERG current change (%, negative = inhibition) at 10uM” value worked out at -7.69%.
As for `COc1ccc(OC)c(N2C(=O)CC(Cc3ccc(C)cc3)C2=O)c1` (centres unmarked), the “hERG current change (%, negative = inhibition) at 10uM” value is -2.87%.
On to `Cc1ccc(S(=O)(=O)N(C)C)cc1NC(=O)COC(=O)/C=C/c1ccc2c(c1)OCO2`, for which the “hERG current change (%, negative = inhibition) at 10uM” value is recorded as -9.63%.
For `O=C(O)c1ccc(-[n+]2c(-c3ccccc3)cc(-c3ccccc3)cc2-c2ccccc2)cc1.[O-][Cl+3]([O-])([O-])[O-]`, the “hERG current change (%, negative = inhibition) at 10uM” value is reported as 14.8%.
Take `O=C(COC(=O)C1CCN(S(=O)(=O)c2cccc3cccnc23)CC1)c1ccccc1`: the “hERG current change (%, negative = inhibition) at 10uM” value is on record as 7.23%.
Take `O=C(c1cc(COc2ccc(F)c(F)c2)on1)N1CCN(C2CCCCC2)C(=O)C1`: the “hERG current change (%, negative = inhibition) at 10uM” value is listed as -56.2%.
Turning to `COc1ccc(Cn2nnnc2C(c2cc3cc(C)ccc3[nH]c2=O)N2CCOCC2)cc1` (centres unmarked), the “hERG current change (%, negative = inhibition) at 10uM” value is on record as -50.2%.
The figure for `O=C(NCc1ccccc1)c1cccc(S(=O)(=O)N2CCOCC2)c1` is 0.662%; for `COc1cc(C(c2c(C)n(C)n(-c3ccccc3)c2=O)c2c(C)n(C)n(-c3ccccc3)c2=O)cc(Br)c1O` it is 13.7%.
The figure for `Cc1cccc(Nc2nc3c(s2)CCCC3)c1` is -8.11%.
